Hit rate of the full screen: of about 5,500 compounds, about 2,000 (36%) were called active. About 18% were inconclusive and are not listed. The list shows a part of the results. Values without a mark were called inactive. No stated cut-off is given here; in the data, active means normalized growth mostly below about 0.91 (no sharp cut-off); inconclusive means no clear call, values can overlap the other calls; inactive means mostly above about 0.92.
Test: chemical genetic growth profiling, strain panel (AID 1159580);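 further: tested at 20 µM; growth read once vehicle control cultures reached saturation at 30 °C; 1 = growth at the plate median or of vehicle wells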
Details: growth OD

CCCCCCCCCCCCC[N+](C)(C)Cc1ccccc1
normalized growth (S. cerevisiae deletion strains, locus YJR075W, strain HOC1, stronger effect = lower value): 0.0621 (active)
normalized growth (S. cerevisiae deletion strains, locus YKL009W, strain mrt4, stronger effect = lower value): 0.102 (active)
normalized growth (S. cerevisiae deletion strains, locus YKL068W, stronger effect = lower value): 0.0707 (active)
normalized growth (S. cerevisiae deletion strains, locus YKL085W, strain MDH1 (second series), stronger effect = lower value): 0.0622 (active)
normalized growth (S. cerevisiae deletion strains, locus YKL085W, strain MDH1, stronger effect = lower value): 0.0622 (active)
normalized growth (S. cerevisiae deletion strains, locus YKL160W, strain elf1, stronger effect = lower value): 0.0609 (active)
normalized growth (S. cerevisiae deletion strains, locus YKL190W, strain CNB1, stronger effect = lower value): 0.0462 (active)
normalized growth (S. cerevisiae deletion strains, locus YKR001C, strain vps1, stronger effect = lower value): 0.0665 (active)
normalized growth (S. cerevisiae deletion strains, locus YKR026C, strain gcn3, stronger effect = lower value): 0.0645 (active)
normalized growth (S. cerevisiae deletion strains, locus YKR091W, strain srl3, stronger effect = lower value): 0.0591 (active)
normalized growth (S. cerevisiae deletion strains, locus YLL001W, strain dnm1, stronger effect = lower value): 0.0643 (active)
normalized growth (S. cerevisiae deletion strains, locus YLL026W, stronger effect = lower value): 0.0581 (active)
normalized growth (S. cerevisiae deletion strains, locus YLL041C, strain sdh2, stronger effect = lower value): 0.0534 (active)
normalized growth (S. cerevisiae deletion strains, locus YLR027C, strain aat2, stronger effect = lower value): 0.0632 (active)
normalized growth (S. cerevisiae deletion strains, locus YLR039C, strain RIC1, stronger effect = lower value): 0.0768 (active)
normalized growth (S. cerevisiae deletion strains, locus YLR058C, strain SHM2, stronger effect = lower value): 0.0468 (active)
normalized growth (S. cerevisiae deletion strains, locus YLR102C, strain apc9, stronger effect = lower value): 0.0591 (active)
normalized growth (S. cerevisiae deletion strains, locus YLR113W, strain HOG1, stronger effect = lower value): 0.115 (active)
normalized growth (S. cerevisiae deletion strains, locus YLR221C, strain rsa3, stronger effect = lower value): 0.0601 (active)
normalized growth (S. cerevisiae deletion strains, locus YLR258W, strain gsy2, stronger effect = lower value): 0.0594 (active)
normalized growth (S. cerevisiae deletion strains, locus YLR262C, strain YPT6 (second series), stronger effect = lower value): 0.0813 (active)
normalized growth (S. cerevisiae deletion strains, locus YLR262C, strain YPT6, stronger effect = lower value): 0.0988 (active)
normalized growth (S. cerevisiae deletion strains, locus YLR268W, strain sec22, stronger effect = lower value): 0.0715 (active)
normalized growth (S. cerevisiae deletion strains, locus YLR320W, strain mms22, stronger effect = lower value): 0.0747 (active)
normalized growth (S. cerevisiae deletion strains, locus YLR330W, strain CHS5, stronger effect = lower value): 0.0507 (active)
normalized growth (S. cerevisiae deletion strains, locus YLR342W, strain FKS1 (second series), stronger effect = lower value): 0.0621 (active)
normalized growth (S. cerevisiae deletion strains, locus YLR342W, strain FKS1, stronger effect = lower value): 0.0644 (active)
normalized growth (S. cerevisiae deletion strains, locus YLR357W, strain rsc2, stronger effect = lower value): 0.114 (active)
normalized growth (S. cerevisiae deletion strains, locus YLR370C, strain arc18, stronger effect = lower value): 0.0615 (active)
normalized growth (S. cerevisiae deletion strains, locus YLR371W, strain rom2, stronger effect = lower value): 0.0625 (active)
normalized growth (S. cerevisiae deletion strains, locus YLR384C, strain iki3, stronger effect = lower value): 0.0574 (active)
normalized growth (S. cerevisiae deletion strains, locus YLR418C, strain cdc73, stronger effect = lower value): 0.0973 (active)
normalized growth (S. cerevisiae deletion strains, locus YML016C, strain PPZ1, stronger effect = lower value): 0.0455 (active)
normalized growth (S. cerevisiae deletion strains, locus YML032C, strain rad52, stronger effect = lower value): 0.0731 (active)
normalized growth (S. cerevisiae deletion strains, locus YML120C, strain ndi1, stronger effect = lower value): 0.0563 (active)
normalized growth (S. cerevisiae deletion strains, locus YML124C, strain tub3, stronger effect = lower value): 0.0618 (active)
normalized growth (S. cerevisiae deletion strains, locus YMR058W, strain fet3, stronger effect = lower value): 0.064 (active)
normalized growth (S. cerevisiae deletion strains, locus YMR078C, strain ctf18, stronger effect = lower value): 0.0768 (active)
normalized growth (S. cerevisiae deletion strains, locus YMR125W, strain sto1, stronger effect = lower value): 0.0739 (active)
normalized growth (S. cerevisiae deletion strains, locus YMR129W, stronger effect = lower value): 0.0593 (active)
normalized growth (S. cerevisiae deletion strains, locus YMR205C, strain PFK2, stronger effect = lower value): 0.0873 (active)
normalized growth (S. cerevisiae deletion strains, locus YMR223W, strain ubp8, stronger effect = lower value): 0.0651 (active)
normalized growth (S. cerevisiae deletion strains, locus YMR231W, strain pep5, stronger effect = lower value): 0.0683 (active)
normalized growth (S. cerevisiae deletion strains, locus YMR307W, strain GAS1, stronger effect = lower value): 0.11 (active)
normalized growth (S. cerevisiae deletion strains, locus YNL067W, strain RPL9B, stronger effect = lower value): 0.0494 (active)
normalized growth (S. cerevisiae deletion strains, locus YNL071W, strain lat1, stronger effect = lower value): 0.0572 (active)
normalized growth (S. cerevisiae deletion strains, locus YNL128W, strain TEP1, stronger effect = lower value): 0.0628 (active)
normalized growth (S. cerevisiae deletion strains, locus YNL153C, strain GIM3, stronger effect = lower value): 0.0486 (active)
normalized growth (S. cerevisiae deletion strains, locus YNL183C, strain NPR1, stronger effect = lower value): -0.00105 (active)
normalized growth (S. cerevisiae deletion strains, locus YNL209W, strain ssb2, stronger effect = lower value): 0.0596 (active)
normalized growth (S. cerevisiae deletion strains, locus YNL233W, strain BNI4, stronger effect = lower value): 0.0559 (active)
normalized growth (S. cerevisiae deletion strains, locus YNL248C, strain rpa49, stronger effect = lower value): 0.0866 (active)
normalized growth (S. cerevisiae deletion strains, locus YNL250W, strain rad50, stronger effect = lower value): 0.107 (active)
normalized growth (S. cerevisiae deletion strains, locus YNL271C, strain bni1, stronger effect = lower value): 0.0664 (active)
normalized growth (S. cerevisiae deletion strains, locus YNL298W, strain CLA4, stronger effect = lower value): 0.0607 (active)
normalized growth (S. cerevisiae deletion strains, locus YNL307C, strain MCK1, stronger effect = lower value): 0.0673 (active)
normalized growth (S. cerevisiae deletion strains, locus YNL322C, strain KRE1 (second series), stronger effect = lower value): 0.0716 (active)
normalized growth (S. cerevisiae deletion strains, locus YNR049C, strain mso1, stronger effect = lower value): 0.0569 (active)
normalized growth (S. cerevisiae deletion strains, locus YNR052C, strain pop2, stronger effect = lower value): 0.0607 (active)
normalized growth (S. cerevisiae deletion strains, locus YOL006C, strain TOP1, stronger effect = lower value): 0.101 (active)
normalized growth (S. cerevisiae deletion strains, locus YOL012C, strain htz1): 0.22
normalized growth (S. cerevisiae deletion strains, locus YOL147C, strain pex11, stronger effect = lower value): 0.0664 (active)
normalized growth (S. cerevisiae deletion strains, locus YOR001W, strain rrp6, stronger effect = lower value): 0.0665 (active)
normalized growth (S. cerevisiae deletion strains, locus YOR061W, strain CKA2, stronger effect = lower value): 0.0452 (active)
normalized growth (S. cerevisiae deletion strains, locus YOR069W, strain VPS5, stronger effect = lower value): 0.0467 (active)
normalized growth (S. cerevisiae deletion strains, locus YOR070C, strain gyp1, stronger effect = lower value): 0.0668 (active)
normalized growth (S. cerevisiae deletion strains, locus YOR080W, strain dia2, stronger effect = lower value): 0.0657 (active)
normalized growth (S. cerevisiae deletion strains, locus YOR083W, strain WHI5, stronger effect = lower value): 0.0673 (active)
normalized growth (S. cerevisiae deletion strains, locus YOR106W, strain vam3, stronger effect = lower value): 0.0651 (active)
normalized growth (S. cerevisiae deletion strains, locus YOR136W, strain idh2, stronger effect = lower value): 0.0728 (active)
normalized growth (S. cerevisiae deletion strains, locus YOR144C, strain elg1, stronger effect = lower value): 0.0629 (active)
normalized growth (S. cerevisiae deletion strains, locus YOR184W, strain ser1, stronger effect = lower value): 0.0779 (active)
normalized growth (S. cerevisiae deletion strains, locus YOR231W, strain MKK1, stronger effect = lower value): 0.103 (active)
normalized growth (S. cerevisiae deletion strains, locus YOR265W, strain rbl2, stronger effect = lower value): 0.0552 (active)
normalized growth (S. cerevisiae deletion strains, locus YOR270C, strain vph1, stronger effect = lower value): 0.0971 (active)
normalized growth (S. cerevisiae deletion strains, locus YOR290C, strain snf2, stronger effect = lower value): 0.0603 (active)
normalized growth (S. cerevisiae deletion strains, locus YOR316C, strain cot1, stronger effect = lower value): 0.0576 (active)
normalized growth (S. cerevisiae deletion strains, locus YPL051W, strain arl3, stronger effect = lower value): 0.0609 (active)
normalized growth (S. cerevisiae deletion strains, locus YPL055C, strain LGE1, stronger effect = lower value): 0.0695 (active)
normalized growth (S. cerevisiae deletion strains, locus YPL078C, strain atp4, stronger effect = lower value): 0.0642 (active)
normalized growth (S. cerevisiae deletion strains, locus YPL106C, strain sse1, stronger effect = lower value): 0.0953 (active)
normalized growth (S. cerevisiae deletion strains, locus YPL240C, strain hsp82, stronger effect = lower value): 0.0558 (active)
normalized growth (S. cerevisiae deletion strains, locus YPL256C, strain CLN2, stronger effect = lower value): 0.111 (active)
normalized growth (S. cerevisiae deletion strains, locus YPR119W, strain clb2, stronger effect = lower value): 0.0637 (active)
normalized growth (S. cerevisiae deletion strains, locus YPR141C, strain kar3, stronger effect = lower value): 0.0734 (active)
normalized growth (S. cerevisiae deletion strains, locus YPR163C, strain tif3, stronger effect = lower value): 0.0705 (active)
normalized growth (S. cerevisiae deletion strains, locus YPR167C, strain met16, stronger effect = lower value): 0.063 (active)
normalized growth (S. cerevisiae deletion strains, strain wtn01, stronger effect = lower value): 0.067 (active)
normalized growth (S. cerevisiae strains, strain wild type, stronger effect = lower value): 0.0467 (active)

Reference: PubChem BioAssay AID1159580 (chemical genetic matrix, 2015)
